# Test results taken from the supplement of paper PMC6089552.
# Out of some 3,200 compounds screened, about 300 (9.4%) showed activity. What follows is part of a selection rich in actives, with near analogues and random picks from the rest. A number with no mark means an inactive call.
# System: A673/TR/shEF
# Experiment: cell viability (LOESS-normalised, relative to median of negative controls) (log2 ratio); higher = more viable cells (less compound effect), active = hit call of the paper (over 3 MAD below the median)
# Settings: treatment time: 72 h
# How it was run: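 A673/TR/shEF Ewing sarcoma cells (1,500 per well, 384-well plates) were grown with or without doxycycline to induce EWS-FLI1 shRNA knockdown, starting 24 h before compounds. Library compounds at two or more concentrations, with DMSO controls, were added for three days. Cell viability was read by CellTiter-Glo luminescence on an Envision reader, then LOESS-corrected per plate, divided by the median of negative controls and log2-transformed. Hits were wells at least three median absolute deviations from the median of all screened wells.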
# [1] = 0.25 µM, library screen: screen1, EWS-FLI1 expression: high (no doxycycline)
# [2] = 0.25 µM, library screen: screen1, EWS-FLI1 expression: low (doxycycline-induced shRNA knockdown)
# [3] = 2.5 µM, library screen: screen1, EWS-FLI1 expression: high (no doxycycline)
# [4] = 2.5 µM, library screen: screen1, EWS-FLI1 expression: low (doxycycline-induced shRNA knockdown)
# [5] = 0.25 µM, library screen: screen2, EWS-FLI1 expression: high (no doxycycline)
# [6] = 0.25 µM, library screen: screen2, EWS-FLI1 expression: low (doxycycline-induced shRNA knockdown)
# [7] = 2.5 µM, library screen: screen2, EWS-FLI1 expression: high (no doxycycline)
# [8] = 2.5 µM, library screen: screen2, EWS-FLI1 expression: low (doxycycline-induced shRNA knockdown)
smiles,measurement,setting,value
CC1(COc2ccc3c(c2)ncn3-c2ccc3cccc(N4CCC(N)CC4)c3n2)COC1,cell viability (log2),"0.103 µM, library screen: screen3, EWS-FLI1 expression: high (no doxycycline)",-0.0477
same,cell viability (log2),"0.103 µM, library screen: screen3, EWS-FLI1 expression: low (doxycycline-induced shRNA knockdown)",-0.0112
same,cell viability (log2),"0.308 µM, library screen: screen3, EWS-FLI1 expression: high (no doxycycline)",0.0251
same,cell viability (log2),"0.308 µM, library screen: screen3, EWS-FLI1 expression: low (doxycycline-induced shRNA knockdown)",0.0104
same,cell viability (log2),"0.926 µM, library screen: screen3, EWS-FLI1 expression: high (no doxycycline)",0.0241
same,cell viability (log2),"0.926 µM, library screen: screen3, EWS-FLI1 expression: low (doxycycline-induced shRNA knockdown)",0.0302
same,cell viability (log2),"2.8 µM, library screen: screen3, EWS-FLI1 expression: high (no doxycycline)",0.0311
same,cell viability (log2),"2.8 µM, library screen: screen3, EWS-FLI1 expression: low (doxycycline-induced shRNA knockdown)",0.0382
same,cell viability (log2),"8.3 µM, library screen: screen3, EWS-FLI1 expression: high (no doxycycline)",-0.22 (active)
same,cell viability (log2),"8.3 µM, library screen: screen3, EWS-FLI1 expression: low (doxycycline-induced shRNA knockdown)",-0.0084
same,cell viability (log2),"25 µM, library screen: screen3, EWS-FLI1 expression: high (no doxycycline)",-1.66 (active)
same,cell viability (log2),"25 µM, library screen: screen3, EWS-FLI1 expression: low (doxycycline-induced shRNA knockdown)",-0.632 (active)
COc1ccc(OC)c(CN2CCN(Cc3ccccc3F)CC2)c1,cell viability (log2),[1],0.0715
same,cell viability (log2),[2],0.0693
same,cell viability (log2),[3],0.123
same,cell viability (log2),[4],0.0288
C=C1C2CCC3(C)C(c4ccoc4)OC(=O)CC13OC1CC(=O)C(C)(C)C(CC(=O)OC)C12C (stereo not drawn),cell viability (log2),[1],0.0862
same,cell viability (log2),[2],0.067
same,cell viability (log2),[3],0.0511
same,cell viability (log2),[4],0.0888
O=c1cc([C@H]2Oc3cc(O)cc(O)c3C[C@H]2O)cc2c([C@H]3Oc4cc(O)cc(O)c4C[C@H]3O)cc(O)c(O)c2c1O,cell viability (log2),[1],0.0869
same,cell viability (log2),[2],0.0834
same,cell viability (log2),[3],0.134
same,cell viability (log2),[4],0.162
C[n+]1cc2c3c(ccc2c2ccc4cc5c(cc4c21)OCO5)OCO3,cell viability (log2),"0.025 µM, library screen: screen2, EWS-FLI1 expression: high (no doxycycline)",0.0722
same,cell viability (log2),"0.025 µM, library screen: screen2, EWS-FLI1 expression: low (doxycycline-induced shRNA knockdown)",0.0049
same,cell viability (log2),[1],0.0872
same,cell viability (log2),[2],0.0117
same,cell viability (log2),[5],0.116
same,cell viability (log2),[6],0.0651
same,cell viability (log2),[3],-0.232 (active)
same,cell viability (log2),[4],-0.0123
same,cell viability (log2),[7],-0.101 (active)
same,cell viability (log2),[8],-0.0563
same,cell viability (log2),"25 µM, library screen: screen2, EWS-FLI1 expression: high (no doxycycline)",-4.23 (active)
same,cell viability (log2),"25 µM, library screen: screen2, EWS-FLI1 expression: low (doxycycline-induced shRNA knockdown)",-4.28 (active)
COc1ccc(C(=O)C=Cc2ccccc2)cc1,cell viability (log2),[1],0.0817
same,cell viability (log2),[2],0.0563
same,cell viability (log2),[3],0.0612
same,cell viability (log2),[4],0.0356
CC(C)=CC1C(CO)C1(C)C (stereo not drawn),cell viability (log2),[1],0.105
same,cell viability (log2),[2],0.00359
same,cell viability (log2),[3],0.117
same,cell viability (log2),[4],0.123
CCOC(=O)c1sc(C)c2c(=O)n(C3CCCCC3)cnc12,cell viability (log2),[1],0.0769
same,cell viability (log2),[2],0.0757
same,cell viability (log2),[3],0.067
same,cell viability (log2),[4],-0.0142
CC(C)(C)c1ccc(S(=O)(=O)/C=C/C#N)cc1,cell viability (log2),[5],0.205
same,cell viability (log2),[6],0.163
same,cell viability (log2),[7],-0.121 (active)
same,cell viability (log2),[8],0.0273
Cc1ccc(S(=O)(=O)/C=C/C#N)cc1,cell viability (log2),"0.025 µM, library screen: screen1, EWS-FLI1 expression: high (no doxycycline)",0.231
same,cell viability (log2),"0.025 µM, library screen: screen1, EWS-FLI1 expression: low (doxycycline-induced shRNA knockdown)",-0.0315
same,cell viability (log2),[1],0.131
same,cell viability (log2),[2],0.0518
same,cell viability (log2),[5],0.14
same,cell viability (log2),[6],-0.0223
same,cell viability (log2),[3],-0.841 (active)
same,cell viability (log2),[4],-0.123
same,cell viability (log2),[7],-0.102 (active)
same,cell viability (log2),[8],0.0315
same,cell viability (log2),"25 µM, library screen: screen1, EWS-FLI1 expression: high (no doxycycline)",-3.58 (active)
same,cell viability (log2),"25 µM, library screen: screen1, EWS-FLI1 expression: low (doxycycline-induced shRNA knockdown)",-2.12 (active)
C[C@@H](Oc1ccccc1)C(=O)N[C@@H]1C(=O)N2[C@@H]1SC(C)(C)[C@@H]2C(=O)O,cell viability (log2),[1],0.0816
same,cell viability (log2),[2],0.0301
same,cell viability (log2),[3],0.188
same,cell viability (log2),[4],0.189
CC1=C[C@@H]2[C@@H](CC1)[C@](C)(O)CC[C@H]2C(C)C,cell viability (log2),[1],0.0888
same,cell viability (log2),[2],0.0211
same,cell viability (log2),[3],0.101
same,cell viability (log2),[4],0.102
C=C1C2CC[C@@]3(C)[C@H](c4ccoc4)OC(=O)C[C@]13O[C@H]1C[C@H](OC(C)=O)C(C)(C)[C@H](CC(=O)OC)[C@@]21C,cell viability (log2),[1],0.122
same,cell viability (log2),[2],0.0225
same,cell viability (log2),[3],0.146
same,cell viability (log2),[4],0.192
Cc1onc(-c2c(Cl)cccc2Cl)c1C(=O)Nc1ccc(Br)cc1F,cell viability (log2),[1],0.112
same,cell viability (log2),[2],0.103
same,cell viability (log2),[3],0.116
same,cell viability (log2),[4],0.0234
O=C(O)/C=C/c1ccc(O)c(O)c1,cell viability (log2),[1],0.082
same,cell viability (log2),[2],-0.0191
same,cell viability (log2),[5],0.181
same,cell viability (log2),[6],0.126
same,cell viability (log2),[3],0.109
same,cell viability (log2),[4],0.0871
same,cell viability (log2),[7],0.0522
same,cell viability (log2),[8],0.0284
O=C(/C=C/c1ccc(O)c(O)c1)OCCc1ccccc1,cell viability (log2),[5],0.197
same,cell viability (log2),[6],0.0712
same,cell viability (log2),[7],-0.129 (active)
same,cell viability (log2),[8],0.0968
O=C(/C=C/c1ccc(O)c(O)c1)O[C@H](Cc1ccc(O)c(O)c1)C(=O)O,cell viability (log2),[1],0.0508
same,cell viability (log2),[2],0.0752
same,cell viability (log2),[3],0.0833
same,cell viability (log2),[4],0.158
N[C@@H](CSCSC[C@H](N)C(=O)O)C(=O)O,cell viability (log2),[1],0.0746
same,cell viability (log2),[2],0.0305
same,cell viability (log2),[3],0.129
same,cell viability (log2),[4],0.147
N#Cc1c(-c2ccc(Br)cc2)cc(-c2ccc3c(c2)OCO3)c(C#N)c1N,cell viability (log2),[1],0.0622
same,cell viability (log2),[2],0.109
same,cell viability (log2),[3],0.154
same,cell viability (log2),[4],0.0524
CCCc1occc(=O)c1C=CO,cell viability (log2),[1],-0.0143
same,cell viability (log2),[2],0.0143
same,cell viability (log2),[3],0.203
same,cell viability (log2),[4],0.0516
